Rows were chosen to be rich in hits. Some 3.7% of all compounds tested hit in one or more screens of this group.
BJeLR lethal: kills HRASV12-expressing BJeLR cells | 300,000 tested, 0.17% active | BJeLR (HRASV12) viability, CellTiter-Glo ATP luminescence, 48 h | inhibition, % (test concentration not listed); in the data active = inhibition above about 50%; inconclusive = no clear call, values can overlap the other calls
Anthrax LF prot: blocks Bacillus anthracis lethal factor protease | multiplex microsphere protease cleavage assay, LF | inhibition, % at 10 µM | AID 588501 | 360,000 tested, 0.12% active; note: plate controls were buffer without enzyme for full effect and enzyme alone for no effect
BoNT A protease: inhibitors of Botulinum neurotoxin A light chain protease | multiplex microsphere protease substrate cleavage, flow cytometry | inhibition, % at 10 µM | 360,000 tested, 0.17% active | AID 588499; note: plate controls were buffer without enzyme for full effect and enzyme alone for no effect
BoNT F protease: blocks Botulinum neurotoxin F light chain protease; Multiplex microsphere protease cleavage assay, flow cytometry; inhibition, % at 10 µM; 360,000 tested, 0.22% active; AID 588497; in the data active = inhibition above about 35%, passing the limit was not always enough; inconclusive = no clear call, values can overlap the other calls; note: plate controls were buffer without enzyme for full effect and enzyme alone for no effect
Autofluor counter: flagged as autofluorescent in microsphere protease counterscreen; 360,000 tested, 3.1% active; compound autofluorescence counterscreen, microsphere flow cytometry; hits give high values; fluorescence intensity (no concentration beside the values); in the data active = fluorescence intensity above about 16000; inconclusive = no clear call, values can overlap the other calls
Vc quorum ag: quorum light induction in luxS cqsA deficient V. cholerae. V. cholerae BH1578 lux reporter, luminescence, 6 h. activation, % at 18.7 µM. 350,000 tested, 0.16% active; in the data active = activation mostly above about 9.7%, no sharp cut-off; inconclusive = no clear call, values can overlap the other calls; inactive = mostly below about 3.7%
* = called active by the depositor. Cut-off read from the data, not from the text of the source, unless noted: active = inhibition above about 30%; inconclusive = no clear call, values can overlap the other calls; inactive = below that.

Results for N#CC(=Nc1cccc(F)c1)C1=C(O)c2ccccc2C1=O ?
Anthrax LF prot: -14; BoNT A protease: -1; BoNT F protease: -12; Autofluor counter: 5879

How did Cc1nc(-c2cccc(NS(=O)(=O)c3cccc4ccccc34)c2)cs1 do in these assays?
BJeLR lethal: 5; Anthrax LF prot: -1; BoNT A protease: inconclusive; BoNT F protease: 3; Autofluor counter: 22200*; Vc quorum ag: -2

What do the screens show for `CC(O)(c1ccccc1)c1nc(-c2cccc(C#N)c2)cs1` (stereo not given)?
Anthrax LF prot: 6; BoNT A protease: 0; BoNT F protease: 5; Autofluor counter: 4067; Vc quorum ag: -1

What do the screens show for `COc1ccc(CCNc2ccncn2)cc1`?
BJeLR lethal: 13; Anthrax LF prot: -10; BoNT A protease: 0; BoNT F protease: 2; Autofluor counter: 5963; Vc quorum ag: inactive

How did CNc1ccc(/C=C(\C#N)C(=O)Nc2ccccn2)cc1[N+](=O)[O-] do in these assays?
BJeLR lethal: -14; Anthrax LF prot: 33*; BoNT A protease: 1; BoNT F protease: 38*; Autofluor counter: 5365; Vc quorum ag: -6

Results for CCOC(=O)N(C)c1ccc(C(O)(C(=O)OCC)C(F)(F)F)cc1 (stereo not given) ?
BJeLR lethal: 4; Anthrax LF prot: -1; BoNT A protease: -1; BoNT F protease: 0; Autofluor counter: 22785*; Vc quorum ag: -2

What do the screens show for `CCCC[C@@H]1CC2=C(C(=O)OC(C)(C)O2)[C@@H](c2ccc(Cl)cc2)O1`?
Anthrax LF prot: 3; BoNT A protease: 0; BoNT F protease: 4; Autofluor counter: 6592

Results for Cc1cccc(-c2n[nH]nc2C2=CC(=O)CC(C)(C)C2)c1 ?
Anthrax LF prot: 2; BoNT A protease: -1; BoNT F protease: -1; Autofluor counter: 3201; Vc quorum ag: 0

Results for O=C1CN(c2ccccc2Cl)C(=O)CN1c1ccccc1Cl ?
BJeLR lethal: 0; Anthrax LF prot: -2; BoNT A protease: -1; BoNT F protease: -4; Autofluor counter: 23954*; Vc quorum ag: inactive

How did CCOC(=O)c1ccc(-c2ccc(N3C(c4cccc(OC)c4)=Cc4ccc(F)cc4C3CC(C)=O)cc2)cc1F (stereo not given) do in these assays?
Anthrax LF prot: 18; BoNT A protease: 13; BoNT F protease: 6; Autofluor counter: 5073

What do the screens show for `CNC(=S)N/N=C/c1c(C(=O)OC)cnn1-c1ccc(F)cc1F`?
BJeLR lethal: 9; Anthrax LF prot: -1; BoNT A protease: 4; BoNT F protease: inconclusive; Autofluor counter: 3187; Vc quorum ag: -1

How did CC(C)c1nc(SCC(=O)N2CCCCC2)c2c(=O)n(C)c(=O)n(C)c2n1 do in these assays?
Anthrax LF prot: -4; BoNT A protease: 0; BoNT F protease: -2; Autofluor counter: 2860; Vc quorum ag: -5

How did O=c1ccc2c(-c3ccccc3)c3ccc(O)cc3oc-2c1 do in these assays?
BJeLR lethal: 13; Anthrax LF prot: 56*; BoNT A protease: 8; BoNT F protease: 88*; Autofluor counter: 6626; Vc quorum ag: 2

Results for O=C(Cn1c2[n+](c3ccc(C(F)(F)F)cc31)CCCCC2)Nc1ccccc1 ?
BJeLR lethal: 9; Anthrax LF prot: -1; BoNT A protease: 1; BoNT F protease: 0; Autofluor counter: 2958; Vc quorum ag: -2

Results for CC1CCN(C(=O)CCC(=O)Nc2ccc([N+](=O)[O-])cc2)CC1 ?
Anthrax LF prot: 6; BoNT A protease: 0; BoNT F protease: -4; Autofluor counter: 2834; Vc quorum ag: inactive

Results for Cc1ccc(S(=O)(=O)N(CC(=O)N2CCC(C)CC2)c2cccc(C)c2)cc1 ?
BJeLR lethal: -4; Anthrax LF prot: -10; BoNT A protease: 1; BoNT F protease: -2; Autofluor counter: 20718*; Vc quorum ag: inactive

Results for O=C(Nc1ccccc1-c1nnc(SCc2ccc(Cl)cc2)o1)c1ccccc1 ?
BJeLR lethal: 0; Anthrax LF prot: -3; BoNT A protease: 1; BoNT F protease: -1; Autofluor counter: 22262*; Vc quorum ag: inactive

Results for C=C(C)C1CC=C(C)/C(=N/NC(=O)CNc2ccc(OCC)cc2)C1 (stereo not given) ?
BJeLR lethal: -7; Anthrax LF prot: -13; BoNT A protease: inconclusive; BoNT F protease: 0; Autofluor counter: 21006*; Vc quorum ag: inactive

How did Cn1c(SCc2ccc(C#N)cc2)nnc1-c1ccccc1 do in these assays?
BJeLR lethal: -3; Anthrax LF prot: 4; BoNT A protease: 0; BoNT F protease: -7; Autofluor counter: 3144

What do the screens show for `Cc1cccc(C(=O)Nc2cc(OCc3cccc(F)c3)c(Cl)cc2Cl)c1`?
BJeLR lethal: -1; Anthrax LF prot: 0; BoNT A protease: inconclusive; BoNT F protease: 1; Autofluor counter: 19656*; Vc quorum ag: inactive

What do the screens show for `CCOc1cccc2cc(-c3csc(NC(=O)CCC(=O)N4CCC(C)CC4)n3)c(=O)oc12`?
BJeLR lethal: 0; Anthrax LF prot: 0; BoNT A protease: -1; BoNT F protease: -2; Autofluor counter: 22950*; Vc quorum ag: inactive

Results for COc1ccc(CN2CCN(C3CCSCC3)CC2CCO)c(C)c1C (stereo not given) ?
BJeLR lethal: 5; Anthrax LF prot: 2; BoNT A protease: 1; BoNT F protease: -2; Autofluor counter: 3850; Vc quorum ag: 0

What do the screens show for `CC(C)NC(=O)NC(=O)CSc1ncc(C(F)(F)F)cc1Cl`?
BJeLR lethal: 2; Anthrax LF prot: 0; BoNT A protease: -2; BoNT F protease: -3; Autofluor counter: 22963*; Vc quorum ag: inactive

What do the screens show for `O=C1NC[C@H](c2ccccc2)OC(=O)[C@H](Cc2ccc(F)cc2)C/C=C\C[C@H]1CC(=O)N(CCO)Cc1ccccc1`?
Anthrax LF prot: -7; BoNT A protease: 1; BoNT F protease: 2; Autofluor counter: 3718; Vc quorum ag: -1

How did CCn1cc(Cl)c(C(=O)N2N=C3/C(=C/c4cccs4)CCCC3C2c2cccs2)n1 (stereo not given) do in these assays?
BJeLR lethal: 4; Anthrax LF prot: 0; BoNT A protease: 0; BoNT F protease: -4; Autofluor counter: 23292*; Vc quorum ag: inactive

What do the screens show for `CC(C)C(CCNC(=O)CN1C(=O)c2ccccc2C1=O)c1ccco1` (stereo not given)?
BJeLR lethal: 7; Anthrax LF prot: 1; BoNT A protease: 1; BoNT F protease: -3; Autofluor counter: 5593; Vc quorum ag: -6

Results for CCOc1ccc(NC(=O)CSc2nc3ccccc3c(=O)n2CCCC(=O)N2CCCC2)cc1 ?
BJeLR lethal: 10; Anthrax LF prot: 9; BoNT A protease: 1; BoNT F protease: 5; Autofluor counter: 8625

Results for Cc1cc(Br)ccc1OCCCCNCCO ?
BJeLR lethal: 2; Anthrax LF prot: -1; BoNT A protease: -7; BoNT F protease: -9; Autofluor counter: 21727*; Vc quorum ag: 14

How did Cc1sc2ncnc(SCC(=O)NC3CC3)c2c1C do in these assays?
BJeLR lethal: -2; Anthrax LF prot: 2; BoNT A protease: -2; BoNT F protease: -3; Autofluor counter: 24257*; Vc quorum ag: 1

High-throughput results deposited in PubChem BioAssay by several laboratories.
